A number with no mark means an inactive call. A call without a number means that no potency is given here. For some of these results: Potency and affinity values are given separately. The source made the active and inactive calls. Unless noted, the rule behind the calls is not given here.
Legend:
[1] = antimalarial activity against Dd2 strain (AID 2302;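 active = growth inhibition above 50% at the single 2 µM test dose, taken to imply half-maximal potency below 2 µM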); details: P. falciparum Dd2 in RBCs, LDH growth readout, 72 h; at 2 µM; hits give high values
[2] = HepG2 cytotoxicity, primary screen, cytotoxicity control for P. falciparum antimalarial project, cell-based, ATP luminescence (AID 2303;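 active = inhibition above 50%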); details: HepG2 viability, 24-48 h, at 10 µM, hits give high values
[3] = target: L-lactate dehydrogenase (Plasmodium falciparum (isolate CDC / Honduras)) (UniProt Q27743); experiment: PfLDH activity inhibition – cell lysate, 3D7 strain, counter-screen for P. falciparum growth inhibition project (AID 2304); details: P. falciparum 3D7 crude extract, LDH APAD/NBT absorbance; at 2 µM; hits give high values
Chain of L-lactate dehydrogenase (Plasmodium falciparum (isolate CDC / Honduras)) (Q27743 whole entry, looked up): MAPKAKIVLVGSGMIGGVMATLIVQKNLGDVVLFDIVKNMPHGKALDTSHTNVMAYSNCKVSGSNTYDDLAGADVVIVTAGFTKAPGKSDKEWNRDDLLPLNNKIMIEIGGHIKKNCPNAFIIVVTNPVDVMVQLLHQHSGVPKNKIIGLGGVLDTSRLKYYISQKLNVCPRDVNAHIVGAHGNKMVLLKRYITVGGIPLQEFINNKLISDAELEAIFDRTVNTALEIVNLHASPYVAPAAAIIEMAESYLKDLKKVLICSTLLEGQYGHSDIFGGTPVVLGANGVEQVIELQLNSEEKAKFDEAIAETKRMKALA

[4] = inhibition of 3D7 malaria parasite growth – strain 3D7 (AID 2306); details: P. falciparum 3D7 erythrocytic growth, LDH absorbance, 72 h; at 2 µM; hits give high values
[5] = target: Calcium-dependent protein kinase 1 (Plasmodium falciparum (isolate 3D7)) (UniProt P62344); experiment: PfCDPK1 kinase inhibitors, biochemical, TCAMS library (AID 1159585; cut-off not given, nearly all actives have IC50 up to about 0.98 µM;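 note: inhibitors leave more ATP so luminescence rises with inhibition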); details: recombinant PfCDPK1, Kinase-Glo ATP depletion luminescence
Chain of Calcium-dependent protein kinase 1 (Plasmodium falciparum (isolate 3D7)) (P62344 whole entry, looked up): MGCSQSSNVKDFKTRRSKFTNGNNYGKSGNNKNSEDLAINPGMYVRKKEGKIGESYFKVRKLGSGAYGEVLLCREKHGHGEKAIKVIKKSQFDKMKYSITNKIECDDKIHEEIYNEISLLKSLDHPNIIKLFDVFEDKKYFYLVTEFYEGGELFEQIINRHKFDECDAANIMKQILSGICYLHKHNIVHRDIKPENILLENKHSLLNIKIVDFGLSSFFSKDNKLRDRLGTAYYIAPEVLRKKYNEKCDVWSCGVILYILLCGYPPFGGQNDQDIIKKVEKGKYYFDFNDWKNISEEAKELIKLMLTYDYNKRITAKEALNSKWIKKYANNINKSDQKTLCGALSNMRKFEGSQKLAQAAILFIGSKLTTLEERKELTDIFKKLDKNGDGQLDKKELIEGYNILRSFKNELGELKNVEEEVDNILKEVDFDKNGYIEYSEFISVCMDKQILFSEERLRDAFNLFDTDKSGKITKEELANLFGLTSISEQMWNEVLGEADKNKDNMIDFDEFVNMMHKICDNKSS

[6] = target: Plasmodium falciparum protein kinase 6 (PK6, PF3D7_1337100) (UniProt Q8IDW1); experiment: PfPK6 kinase inhibitors, biochemical, TCAMS library (AID 1159586); details: recombinant PfPK6, Kinase-Glo ATP depletion luminescence
Chain of Plasmodium falciparum protein kinase 6 (PK6, PF3D7_1337100) (Q8IDW1 1-305): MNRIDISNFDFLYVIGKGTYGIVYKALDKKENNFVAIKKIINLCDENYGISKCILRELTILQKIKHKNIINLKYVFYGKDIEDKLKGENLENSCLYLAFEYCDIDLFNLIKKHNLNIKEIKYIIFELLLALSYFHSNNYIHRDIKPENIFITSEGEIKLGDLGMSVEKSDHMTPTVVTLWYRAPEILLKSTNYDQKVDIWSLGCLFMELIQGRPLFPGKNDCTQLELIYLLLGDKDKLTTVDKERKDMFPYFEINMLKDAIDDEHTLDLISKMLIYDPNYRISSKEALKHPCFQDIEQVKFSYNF

[7] = target: Protein kinase 7 (PK7), Plasmodium falciparum 3D7 (PF3D7_0213400) (UniProt Q7YTF7); experiment: inhibition of Plasmodium PK7 catalytic activity – biochemical, TCAMS antimalarial set, Kinase-Glo luminescence (AID 1159587); details: recombinant PfPK7, Kinase-Glo ATP depletion luminescence
Chain of Protein kinase 7 (PK7), Plasmodium falciparum 3D7 (PF3D7_0213400) (Q7YTF7 1-343): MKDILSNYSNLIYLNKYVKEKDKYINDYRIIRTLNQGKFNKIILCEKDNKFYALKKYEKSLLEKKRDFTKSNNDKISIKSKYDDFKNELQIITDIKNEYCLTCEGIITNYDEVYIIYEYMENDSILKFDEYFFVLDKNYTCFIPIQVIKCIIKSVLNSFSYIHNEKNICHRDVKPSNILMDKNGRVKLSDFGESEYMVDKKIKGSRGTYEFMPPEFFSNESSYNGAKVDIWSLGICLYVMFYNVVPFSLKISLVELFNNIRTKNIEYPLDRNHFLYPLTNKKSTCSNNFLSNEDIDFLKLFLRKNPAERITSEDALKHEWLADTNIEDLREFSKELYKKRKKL

[8] = target: Calcium-dependent protein kinase 4 (Plasmodium falciparum (isolate 3D7)) (UniProt Q8IBS5); experiment: PfCDPK4 kinase inhibitors, biochemical, TCAMS library (AID 1159588; cut-off not given, nearly all actives have IC50 up to about 0.91 µM); details: recombinant PfCDPK4, Kinase-Glo ATP depletion luminescence
Chain of Calcium-dependent protein kinase 4 (Plasmodium falciparum (isolate 3D7)) (Q8IBS5 whole entry, looked up): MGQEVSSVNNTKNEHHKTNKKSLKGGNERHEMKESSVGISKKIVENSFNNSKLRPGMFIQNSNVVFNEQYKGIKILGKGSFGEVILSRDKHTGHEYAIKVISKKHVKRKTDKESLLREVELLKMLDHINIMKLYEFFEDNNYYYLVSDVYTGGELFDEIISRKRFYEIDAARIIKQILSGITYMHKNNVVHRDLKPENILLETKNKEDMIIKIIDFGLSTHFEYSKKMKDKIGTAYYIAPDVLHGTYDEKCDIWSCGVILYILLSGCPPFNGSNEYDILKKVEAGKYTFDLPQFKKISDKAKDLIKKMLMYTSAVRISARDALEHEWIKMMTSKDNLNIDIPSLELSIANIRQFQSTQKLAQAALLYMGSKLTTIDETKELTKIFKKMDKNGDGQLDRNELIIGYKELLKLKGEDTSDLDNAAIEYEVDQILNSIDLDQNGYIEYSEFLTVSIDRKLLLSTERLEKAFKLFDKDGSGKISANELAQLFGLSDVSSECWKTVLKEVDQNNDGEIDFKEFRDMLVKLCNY

| Structure (SMILES) | growth inhibition [1] | inhibition [2] | inhibition [3] | growth inhibition [4] | outcome [5] | outcome [6] | outcome [7] | outcome [8] |
| --- | --- | --- | --- | --- | --- | --- | --- | --- |
| CCCN1CCN(CC(O)CNC(=O)Nc2ccc(Cl)cc2)CC1 (stereo not given) | 100% (active) | 6% | -3% | 100% (active) | inactive | inactive | inactive | inactive |
| CCCCCCN1CCC(NCc2ccc(OCCN3CCCC3)cc2)CC1 | 93% (active) | 23% | 0% | 101% (active) | inactive | inactive | inactive | inactive |
| O=[N+]([O-])c1ccccc1C=NNc1ccnc2ccccc12 | 98% (active) | 3% | 2% | 101% (active) | inactive | inactive | inactive | inactive |
| Cc1cccc2[nH]c(-c3cccc(-c4cccc(NC(=O)c5ccc(C(N)=O)cc5)c4)c3)nc12 | 34% | 25% | 0% | 101% (active) | inactive | inactive | inactive | inactive |
| CC(=O)N(C)c1ccc(C(=O)Nc2cccc(-c3cccc(-c4nc5ccc(C(F)(F)F)cc5[nH]4)c3)c2)cc1 | 29% | 31% | -6% | 96% (active) | inactive | inactive | inactive | inactive |
| COc1ccc(-c2ccc([N+](=O)[O-])cc2C(=O)NCC(C)Oc2ccc(C(F)(F)F)cc2)cc1 (stereo not given) | 81% (active) | 6% | 5% | 102% (active) | inactive | inactive | inactive | inactive |
| CCCCCOc1ccc(N2C(N)=NC(N)=NC2(C)C)cc1 | -4% | 24% | -4% | 97% (active) | inactive | inactive | inactive | inactive |
| O=C(Nc1ccc(-c2nc3cc4ccccc4cc3[nH]2)cc1)c1cccc(Br)c1 | 89% (active) | 50% (active) | -5% | 101% (active) | inactive | inactive | inactive | inactive |
| CN1CCc2cc(NS(=O)(=O)c3ccc(-c4ccc(Cl)cc4)cc3)c(OCCCN3CCCCC3)cc2CC1 | 100% (active) | 91% (active) | 0% | 101% (active) | inactive | inactive | inactive | inactive |
| CC1(C)Cc2c(oc3ncn(CCn4cnc5oc6c(c5c4=N)CC(C)(C)SC6)c(=N)c23)CS1 | 93% (active) | -11% | 0% | 98% (active) | inactive | inactive | inactive | inactive |
| O=C(Nc1nc(-c2ccccn2)cs1)c1ccc(S(=O)(=O)N2CCc3ccccc32)cc1 | 15% | 47% | 2% | 89% (active) | inactive | inactive | inactive | inactive |
| O=C(Nc1cccc(-c2csc(-c3ccccc3)n2)c1)c1cccs1 | 71% (active) | 0% | 2% | 89% (active) | inactive | inactive | inactive | inactive |
| CC(=O)Nc1ccc(C(=O)Nc2cccc(-c3ccc(-c4nc5ccccc5[nH]4)cc3)c2)cn1 | 93% (active) | 12% | 0% | 100% (active) | inactive | inactive | inactive | inactive |
| Fc1cccc(COc2ccc(Nc3ncnc4cc(/C=C/[C@@H]5CCCN5)sc34)cc2Cl)c1 | 56% (active) | 17% | -7% | 100% (active) | inactive | inactive | inactive | inactive |
| CC1CCN(Cc2cccc(C(=O)NCc3ccc(F)c(-c4cccc(CN5CCN[C@@H](C)C5)c4)c3)c2)CC1 | 64% (active) | 26% | 2% | 91% (active) | inactive | inactive | inactive | inactive |
| CCOc1cc(Cc2cnc(N)nc2N)cc(OCC)c1OCC | 0% | -1% | 5% | 97% (active) | inactive | inactive | inactive | inactive |
| C=CCn1c(=N)n(CC(O)c2ccc(Cl)c(Cl)c2)c2ccccc21 (stereo not given) | 80% (active) | 15% | 1% | 91% (active) | inactive | inactive | inactive | inactive |
| N#Cc1ccc2c(c1)CCN(CCC1CCC(NC(=O)c3ccc(-c4ccccn4)s3)CC1)CC2 (stereo not given) | 9% | 16% | 1% | 92% (active) | inactive | inactive | inactive | inactive |
| COc1ccc(C2N=C(N)N=C(N)N2OCc2ccccc2)cc1OC (stereo not given) | 2% | 1% | 0% | 95% (active) | inactive | inactive | inactive | inactive |
| CS(=O)(=O)CCNCc1nc(-c2ccc3c(Nc4ccc(F)c(O)c4)ccnc3c2)cs1 | 84% (active) | -10% | 3% | 95% (active) | inactive | inactive | inactive | inactive |

Source: PubChem BioAssay
